Assay outcomes from PubChem BioAssay.
TEAD-YAP block: TEAD-YAP interaction inhibition; HEK-TIYL cells, TEAD-Gal4/YAP UAS-luciferase luminescence; inhibition, % at 9.12 µM; 640,000 tested, 1.4% active; in the data active = inhibition above about 32%;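 note: 0% = median of test compound wells and 100% = reference inhibitor wells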
MITF primary: blocks human microphthalmia-associated transcription factor; O75030; AlphaScreen MITF homodimerization, bead proximity signal; 650,000 tested, 0.91% active; inhibition, % at 2.6 µM; in the data active = inhibition above about 50%;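 note: 0% = vehicle wells with protein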
Target sequence (O75030 whole entry, looked up): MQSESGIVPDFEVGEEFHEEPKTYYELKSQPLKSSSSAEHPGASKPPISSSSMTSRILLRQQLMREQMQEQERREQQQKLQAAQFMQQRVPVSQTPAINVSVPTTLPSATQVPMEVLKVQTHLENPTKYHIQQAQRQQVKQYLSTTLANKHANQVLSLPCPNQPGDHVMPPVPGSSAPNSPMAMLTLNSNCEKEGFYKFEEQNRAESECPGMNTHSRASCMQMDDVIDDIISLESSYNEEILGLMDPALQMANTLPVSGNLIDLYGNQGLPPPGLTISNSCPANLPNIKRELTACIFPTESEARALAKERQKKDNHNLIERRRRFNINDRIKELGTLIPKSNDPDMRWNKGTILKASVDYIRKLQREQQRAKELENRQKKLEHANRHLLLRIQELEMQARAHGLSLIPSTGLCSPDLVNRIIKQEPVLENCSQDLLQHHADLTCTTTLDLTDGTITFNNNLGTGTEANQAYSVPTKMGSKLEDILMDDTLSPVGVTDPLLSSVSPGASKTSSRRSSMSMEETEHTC
FBW7 activator: activators of human E3 ligase FBW7; AID 1259310; Q969H0; normalized activity (activation), % at 26.1 µM; 650,000 tested, 0.13% active; AlphaScreen FBW7–phospho-cyclin E peptide binding, activator screen; in the data active = normalized activity above about 1.9%;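 note: purified mutant Fbw7 with reduced substrate affinity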
GPR151 ag: activates the human receptor GPR151; Q8TDV0; PathHunter beta-arrestin GPR151 cells, luminescence; activation, % at 11.2 µM; 650,000 tested, 1% active; AID 1508602; in the data active = activation above about 4.9%;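 note: 0% = median of compound wells and 100% = cells with positive control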
MITF inh conf: confirmation of human MITF inhibitors; shares compounds with MITF primary; AlphaScreen MITF homodimerization, biotin/His-MITF beads; inhibition, % at 2.6 µM; 4,700 tested, 16% active;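 active = inhibition above a cutoff derived from the DMSO control wells, cut at about 28% in these data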;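 note: 0% = MITF dimer wells with DMSO only; inhibitors lower the bead chemiluminescence by keeping MITF from dimerizing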
AlphaScreen DR: optically interferes with AlphaScreen signal in dose response; 480 tested, 6% active; AlphaScreen optical interference counterscreen, cell-free; IC50, µM; shares compounds with MITF primary; call rule not given here
AS interf ctr: AlphaScreen optical interference, counter-screen; shares compounds with MITF primary; LysRS AlphaScreen counterscreen, signal interference, triplicate; inhibition, % at 2.6 µM; 4,700 tested, 7.6% active;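 active = inhibition above a cutoff derived from the DMSO control wells, cut at about 30% in these data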
Starred values were filed as active, the others as inactive; · = not tested or not shown. The list is not random: actives were taken first. Their share in the collection is about 3.5%.

SMILES	TEAD-YAP block	MITF primary	FBW7 activator	GPR151 ag	MITF inh conf	AS interf ctr	others
COc1ccc(/C=N/NC(=O)c2n[nH]c3c2CCCC3)cc1OC	26	-3	0	2	·	·
COc1cc(OC)nc(Oc2cccnc2C(=O)NNc2ccccc2)n1	-7	54*	-1	2	36*	70*
CCOCCCNC(=O)/C(C#N)=C/c1c(Oc2ccc(C)cc2)nc2c(C)cccn2c1=O	19	10	0	0	·	·
CC(=O)c1cccc(-c2ccc(OCCCc3ccccn3)nc2)c1	-50	5	0	3	·	·
CCN1CCN(CCOc2cc(C)ccc2Cl)CC1	1	72*	-1	1	8	17
O=C(c1csc2ccccc12)N1CCN(C(=O)C2CCCO2)CC1 (stereo not given)	11	8	0	1	·	·
CCN(c1ccccc1)c1c([N+](=O)[O-])ccc2nonc12	-2	66*	0	0	59*	55*
COCC(C)n1ccc(-c2sc(NCc3cccn3-c3nccs3)nc2C)n1 (stereo not given)	-3	-11	0	1	·	·
CC1CCN(C(=O)Cn2ncc3c(Cl)cccc32)CC1	-11	11	0	-1	·	·
COc1ccc(CNCCSc2nccn2C)cc1	-6	70*	0	1	12	15
COc1ccc(-c2nc3cc(N)ccc3o2)cc1Br	-19	-7	0	-1	·	·
CCOc1ccc(CN(C)CCN(C)C)cc1	-5	85*	0	0	-2	1
COc1cc(/C=C2\N=C(c3ccc(Cl)c([N+](=O)[O-])c3)OC2=O)cc(Br)c1OC(C)=O	11	16	0	-1	·	·
Cc1ccc(C(C)C)c(OCCNCc2ccco2)c1	-5	55*	0	-1	5	9
O=C(NCCCNCCCNC(=O)c1ccc(/C=N/O)nc1)c1ccc(/C=N/O)nc1	-3	69*	-1	1	49*	100*
CCNc1nc(NCCN2CCOCC2)c2ncn(-c3ccccc3)c2n1	6	4	0	-1	·	·
CC1CCCN(C2CCN(Cc3ccc(Cl)cc3)CC2)C1 (stereo not given)	-13	56*	0	0	6	2
Cc1cc(=O)n(C)c(=O)n1CCCCNCCO	4	72*	0	0	-5	-4
Cc1ncc(CO)c(/C=N/NC(=S)Nc2cccc(S(=O)(=O)N(C)C)c2)c1O	4	68*	0	0	7	22
CC1CC(C)(C)Cc2c1sc(NC(=O)c1ccco1)c2C#N (stereo not given)	-38	84*	0	1	-2	-8
CC(C)=C1C2CC2C2C(C(=O)O)C12 (stereo not given)	15	60*	0	-1	-3	5
COc1ccc(NC(=O)c2c(O)c3c(n(CC(C)C)c2=O)CCCC3)cc1	-4	-10	0	1	·	·
O=C(CSc1n[nH]c(-c2ccccc2)n1)Nc1ccc(F)c(F)c1F	6	-14	0	-2	·	·
C(=N\Nc1nc(-c2ccccn2)cs1)/c1cccnc1	-4	52*	0	-2	30*	54*
c1ccc(-c2ccccc2OCCN2CCNCC2)cc1	-5	66*	0	0	21	10
SMILES	TEAD-YAP block	MITF primary	FBW7 activator	GPR151 ag	MITF inh conf	AS interf ctr	others
CCOc1ccc(CN2CCC(N3CCCC(C)C3)CC2)cc1 (stereo not given)	-3	53*	0	0	1	0
COc1ccc(CCNC(=O)CSc2ccc3nnc(-c4ccccc4)n3n2)cc1OC	18	14	2.7*	3	·	·
O=C(NCC1(CO)CC1)Nc1ccc(Cl)c(Cl)c1	-17	2	0	3	·	·
COc1cc(CN2CCN(C3CCCC3)CC2)cc(OC)c1OC	11	65*	0	3	28*	21	AlphaScreen DR=>6.5
COc1ccc(CN2CCC(C(=O)NC(C)C)CC2)c(OC)c1OC	-10	71*	0	1	-13	-5
Cc1ccc(Cn2nnc3c(=O)[nH]c(C4CCN(C(=O)C(F)(F)F)CC4)nc32)cc1	1	75*	0	0	5	14
O=C(CNCc1ccccc1F)N1CCN(C(=O)CNCc2ccccc2F)CC1	6	61*	0	0	2	18
COc1cccc(OC)c1OCCN1CCNCC1	-7	3	0	0	·	·
O=C(CCc1nnc(CCC2CCCCC2)o1)N1CCC(OCc2cccnc2)CC1	-33	15	0	-1	·	·
CC(C)OCCCNC(=O)CCN1C(=O)c2ccccc2C1=O	3	1	0	-1	·	·
CN(C)CCCN1C(=O)C(=O)/C(=C(\O)c2ccc(Br)cc2)C1c1ccc(Cl)cc1 (stereo not given)	-3	22	0	-2	·	·
CCOc1ccc(-n2c(C)nc3cc(C(=O)NCCCN(CC)CC)ccc32)cc1	-7	-11	0	-1	·	·
COCCN1CCCc2ccc(NC(=O)c3ccc(C)cc3)cc21	-54	54*	1	-2	7	2
COc1ccc([N+](=O)[O-])cc1NC(=O)c1ccc(C(C)(C)C)cc1	9	16	0	0	·	·
CCCCCCN(CCCCCC)CC(=O)Nc1c2c(nc3ccccc13)CCC2	-3	71*	0	1	21	17
CC(NCc1ccccc1)C1COc2ccccc2O1 (stereo not given)	-7	58*	0	0	-4	-5
Cc1cccc(Nc2nc3nonc3nc2Nc2ccc(I)cc2)c1C	13	8	0	0	·	·
CCc1ccccc1NC(=O)c1sc2nc3c(cc2c1N)C(=O)CCC3	54*	8	0	-1	·	·
COc1ccc(CN(C)CCc2ccccn2)cc1	-10	83*	1	0	-5	0
COc1ccc(Br)cc1/C=N/NC(=O)CNc1ccccc1C	-4	-7	0	0	·	·
CCOC(=O)C1CCCN(CC(=O)c2ccc(F)cc2)C1 (stereo not given)	-12	69*	0	2	-14	8
Cc1ccc(C(C)C)cc1OCCCCN1CCOCC1	10	79*	0	1	-7	-6
Cc1ccccc1NS(=O)(=O)c1cc(C(=O)NCc2ccc3c(c2)OCO3)ccc1C	0	12	0	1	·	·
CCOC(c1ccccc1)c1ccc2c(c1)CN(C(=O)Cc1c(C)noc1C)CCO2 (stereo not given)	-4	75*	0	-1	-5	-4
COc1ccccc1C(=O)Nc1ccc(N2CCCS2(=O)=O)cc1	-42	-7	0	-2	·	·
